For assay [1], the target named is Peroxisome proliferator-activated receptor gamma (Homo sapiens) (UniProt P37231). The assay can be described thus: qHTS assay for small molecule agonists of peroxisome proliferator-activated receptor gamma signaling (AID 588536; active means well fitted curve in the direction sought with a large enough effect in the signal ratio, with a control signal flat, not every such curve was filed as active; the % refers to the signal ratio;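 further: 0% = DMSO basal wells and 100% = rosiglitazone at 2 µM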). In a few lines: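 Cells were plated and held 6–6.5 h at 37 C, then compounds were added as a titration series. After a further 16 h, CCF4 dye was loaded for 2 h at room temperature and emission at 460/530 nm recorded.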
Chain of Peroxisome proliferator-activated receptor gamma (Homo sapiens) (P37231 whole entry, looked up): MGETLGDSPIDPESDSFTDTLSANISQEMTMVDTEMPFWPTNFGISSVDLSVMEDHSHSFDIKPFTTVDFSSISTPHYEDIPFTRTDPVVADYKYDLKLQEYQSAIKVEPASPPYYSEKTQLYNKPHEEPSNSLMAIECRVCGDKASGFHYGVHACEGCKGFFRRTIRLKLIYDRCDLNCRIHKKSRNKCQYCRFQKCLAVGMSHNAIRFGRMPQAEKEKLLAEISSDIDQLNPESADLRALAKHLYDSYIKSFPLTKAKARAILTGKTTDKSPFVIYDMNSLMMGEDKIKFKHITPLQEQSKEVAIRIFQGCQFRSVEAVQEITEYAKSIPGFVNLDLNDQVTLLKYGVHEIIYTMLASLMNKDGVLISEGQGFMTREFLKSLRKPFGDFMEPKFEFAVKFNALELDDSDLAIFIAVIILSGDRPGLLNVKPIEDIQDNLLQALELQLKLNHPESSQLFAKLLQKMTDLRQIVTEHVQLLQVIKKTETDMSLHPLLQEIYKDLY

Assay [2] deals with Vitamin D3 receptor (Homo sapiens) (UniProt P11473). The assay can be described thus: qHTS assay for small molecule antagonists of vitamin D receptor signaling (AID 588541).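 Further: receptor activated by calcitriol during compound treatment; series mostly up to about 77 µM; on the % scale 0 is the no-effect control and ±100 the full control effect.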 A digest of the protocol: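 VDR-UAS-bla HEK293T cells (2000/well, 2% charcoal-stripped FBS) were treated with titrated compounds plus 1-alpha,25-dihydroxyvitamin D3 (50 nM or 3 nM final) for 16 h at 37 C. CCF4 beta-lactamase fluorescence was read; Hill fits gave IC50.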
Chain of Vitamin D3 receptor (Homo sapiens) (P11473 whole entry, looked up): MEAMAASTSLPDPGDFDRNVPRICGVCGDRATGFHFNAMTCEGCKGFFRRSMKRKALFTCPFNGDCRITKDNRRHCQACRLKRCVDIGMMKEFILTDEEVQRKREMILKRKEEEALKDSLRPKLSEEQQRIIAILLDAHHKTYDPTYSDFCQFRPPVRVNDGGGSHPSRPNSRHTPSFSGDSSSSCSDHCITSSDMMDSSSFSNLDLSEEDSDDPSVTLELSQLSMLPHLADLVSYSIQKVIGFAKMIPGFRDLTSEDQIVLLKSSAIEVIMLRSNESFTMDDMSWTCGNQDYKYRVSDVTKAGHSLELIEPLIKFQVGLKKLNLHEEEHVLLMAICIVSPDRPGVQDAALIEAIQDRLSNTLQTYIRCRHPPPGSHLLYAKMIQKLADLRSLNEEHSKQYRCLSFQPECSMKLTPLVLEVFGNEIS
(In general: Quantitative high-throughput screening tests each substance at several concentrations.)

For assay [3] the target is unchanged. The assay can be described thus: qHTS assay for small molecule agonists of vitamin D receptor signaling (AID 588543).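 Further: 0% = DMSO basal and 100% = reference agonist control.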 A digest of the protocol:
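GeneBLAzer VDR-UAS-bla HEK293T cells in 2% charcoal-stripped FBS medium were dosed with compound titrations for 16 h at 37 °C; CCF4 β-lactamase readout (405 nm ex, 460/530 nm em). EC50 and efficacy from Hill fits, normalized to 50 nM calcitriol (100%) and DMSO (0%).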

Assay [4] in a line: qHTS assay for small molecule agonists of retinoid X receptor alpha signaling (AID 588544). As to conditions: HEK293T RXRa-UAS-bla, beta-lactamase reporter, 18 h; 530 nm emission.
Assay [5] concerns the target Retinoic acid receptor RXR-alpha (Homo sapiens) (UniProt P19793). The assay is described as above.
Assay [6] addresses Thyroid hormone receptor beta (Homo sapiens) (UniProt P10828). The assay can be described thus: qHTS assay for small molecule agonists of thyroid hormone receptor beta signaling (AID 588545).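 Further: 0% = DMSO only and 100% = 10 nM T3.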 A digest of the protocol: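 Stimulation of a TR-driven beta-lactamase reporter was quantified in GripTite HEK 293 cells. Compound series ran for 18 hrs; curves were normalized to T3 and DMSO controls and fitted to yield EC50.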

A short description of assay [7]: qHTS assay for small molecule antagonists of retinoid X receptor alpha signaling (AID 588546; active means well fitted inhibition curve with a large enough effect in the signal ratio, with a control signal flat, not every such curve was filed as active; the % refers to the signal ratio;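 further: cells stimulated with 9-cis-retinoic acid as agonist; on the % scale 0 is the no-effect control and ±100 the full control effect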). As to conditions: HEK293T RXRa-UAS-bla, beta-lactamase ratio, antagonist mode; measured here: W530 green channel, cytotoxicity proxy. In a few lines: (§1)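 Beta-lactamase reporter inhibition, read as CCF4 fluorescence ratio (ex 405, em 460/530 nm) after 2 h at RT. HEK293T UAS-bla cells, 2500/well, were stimulated with 9-cis-RA at 500 or 100 nM final alongside test compound for 18 h at 37 C.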

Assay [8] addresses Retinoic acid receptor RXR-alpha (Homo sapiens) (UniProt P19793). The description is as above. The following applies: HEK293T RXRa-UAS-bla, beta-lactamase ratio, antagonist mode. In a few lines: as §1
The target in assay [9] is Thyroid hormone receptor beta (Homo sapiens) (UniProt P10828). Kind of assay: qHTS assay for small molecule antagonists of thyroid hormone receptor beta signaling (AID 588547; active means well fitted inhibition curve with a large enough effect in the signal ratio, with a control signal flat, not every such curve was filed as active; the % refers to the signal ratio;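 further: cells stimulated with 0.4 nM T3 agonist during compound exposure; series mostly up to about 77 µM; on the % scale 0 is the no-effect control and ±100 the full control effect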). As to conditions: TR-UAS-bla HEK293, beta-lactamase ratio, antagonist mode, 18 h. In a few lines: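 TR-UAS-bla GripTite HEK293 cells in 2% charcoal/dextran FBS medium were preincubated 4 h at 37 C, given compound (0.59 nM to 92 uM) plus 0.4 nM T3 (final) for 18 h, then CCF4 for 2 h at RT; Hill fit gave IC50.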
Chain of Thyroid hormone receptor beta (Homo sapiens) (P10828 whole entry, looked up): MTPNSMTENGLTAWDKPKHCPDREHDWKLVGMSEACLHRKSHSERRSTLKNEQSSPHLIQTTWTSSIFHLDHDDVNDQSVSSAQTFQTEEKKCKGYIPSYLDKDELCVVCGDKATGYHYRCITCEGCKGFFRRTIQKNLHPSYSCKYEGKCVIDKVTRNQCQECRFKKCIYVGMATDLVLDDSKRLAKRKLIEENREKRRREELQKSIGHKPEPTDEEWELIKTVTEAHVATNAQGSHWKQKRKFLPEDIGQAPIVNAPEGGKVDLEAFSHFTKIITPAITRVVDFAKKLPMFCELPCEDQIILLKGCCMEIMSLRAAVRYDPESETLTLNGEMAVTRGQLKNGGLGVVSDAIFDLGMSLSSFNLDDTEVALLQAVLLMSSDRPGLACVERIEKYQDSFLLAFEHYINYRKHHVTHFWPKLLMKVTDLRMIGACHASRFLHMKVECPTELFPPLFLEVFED

The target of assay [10] is Peroxisome proliferator-activated receptor gamma (Homo sapiens) (UniProt P37231). Kind of assay: qHTS assay for small molecule antagonists of peroxisome proliferator-activated receptor gamma signaling (AID 588537; active means well fitted inhibition curve with a large enough effect in the signal ratio, with a control signal flat, not every such curve was filed as active; the % refers to the signal ratio;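 further: reporter cells co-stimulated with 50 nM rosiglitazone agonist during compound treatment; % of control where 0% means no effect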). In a few lines:
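Compounds are tested as concentration series for inhibition of rosiglitazone-driven (50 nM) reporter expression in GeneBLAzer PPAR-gamma-UAS-bla HEK293 cells. After 16 h at 37 C, CCF4 substrate is added for 2 h at room temperature and blue/green fluorescence is measured.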

The values that follow come from PubChem BioAssay (NCATS).

The structures appear in SMILES notation. “And” between values parts separate entries of the source, which are not always exact repeats. Equal entries are not always repeated. Records with an inconclusive call do not appear. The source made the active and inactive calls. Unless noted, the call rests on the fitted dose curve.

Chain of Retinoic acid receptor RXR-alpha (Homo sapiens) (P19793 whole entry, looked up): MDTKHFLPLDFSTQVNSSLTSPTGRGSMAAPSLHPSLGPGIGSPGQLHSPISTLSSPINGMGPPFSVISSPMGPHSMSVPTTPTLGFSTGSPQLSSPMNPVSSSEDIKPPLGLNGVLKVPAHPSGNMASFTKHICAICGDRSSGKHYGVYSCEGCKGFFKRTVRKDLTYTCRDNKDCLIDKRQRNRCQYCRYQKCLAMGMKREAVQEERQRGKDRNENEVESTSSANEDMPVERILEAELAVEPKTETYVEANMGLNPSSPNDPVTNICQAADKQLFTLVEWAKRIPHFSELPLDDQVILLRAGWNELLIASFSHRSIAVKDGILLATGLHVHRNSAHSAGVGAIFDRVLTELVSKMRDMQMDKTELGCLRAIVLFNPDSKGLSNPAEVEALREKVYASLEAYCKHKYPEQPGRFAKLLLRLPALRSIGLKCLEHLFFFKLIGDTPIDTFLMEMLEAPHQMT

As to `CC(C)c1cccc(C(C)C)c1O`, the compound was classed as inactive in assay [1], in [3] and in assay [6]. Further, the Potency result in [2] and in assay [5] was “inactive” each time. Further, the max response in assay [4] was -14.1%; in [7], 2.4%; in assay [8] it was 16.4% (inactive). In addition, in assay [9], the activity change % (negative = inhibition) is -3.45% (inactive).

As for `Nc1ccccc1C(=O)O`, the result in assay [1], in assay [10], in assay [3] and in assay [6] was inactive. The Potency entry in assay [2] and in assay [5] was “inactive” in each case. Further, the max response in assay [4] was -3.98%; in assay [7] it was -6.42%; in assay [8], 6.99% (inactive). Besides, the activity change % (negative = inhibition) in assay [9] was 18% (inactive).

Take `COc1cc(OC)c(OC)cc1C=O`: the result in assay [1] and in [3] was inactive. In assay [2], the Potency result was “inactive”. Besides, the max response in assay [7] was -5.72%; in assay [8], -9.79% (inactive).

On to `CCCC(C)(COC(N)=O)COC(N)=O`, for which the compound was classed as inactive in assay [1], in [10], in assay [3] and in assay [6]. Besides, the Potency result in assay [2] is “inactive”. In addition, the values for the max response in assay [7] and in assay [8] were -3.53% and -3.87% (inactive), respectively. For the same compound, the activity change % (negative = inhibition) in [9] was 14.4% (inactive).

For the compound `O=C(O)CCCc1ccc(N(CCCl)CCCl)cc1`, the compound was called inactive in assay [1], in assay [10], in [3] and in assay [6]. Also, the Potency result in assay [2] and in assay [5] was “inactive” throughout. In addition, the max response is 15.5% and 20.9% in [4]; 6.94% and -4.83% in assay [7]; 8.7% (inactive) and 8.13% (inactive) in assay [8]. In addition, the activity change % (negative = inhibition) in [9] was 16.9% (inactive) and 14.1% (inactive).

In the case of `Clc1ccc(C(c2ccc(Cl)cc2)C(Cl)(Cl)Cl)cc1`, the compound was called inactive in assay [10], in [3] and in assay [6]. In addition, the Potency entry in assay [2] was “inactive”. The activity change % (negative = inhibition) in [9] was -20.1% (inactive) and -18.4% (inactive).

For `Nc1ccccc1`, the compound was classed as inactive in assay [1], in assay [10], in assay [3] and in [6]. For the same compound, the max response in assay [4] was 9.36%; in [7], -11.1%; in [8], 4.87% (inactive). Also, in [5], the Potency entry is “inactive”. Besides, the activity change % (negative = inhibition) in assay [9] is -1.42% (inactive).

Take `CC(C)NC(C)C`: the call in assay [1], in assay [3] and in [6] was inactive. Also, the Potency result in assay [2] and in [5] was “inactive” throughout. For the same compound, the max response was -5.82% in [4], -16.3% in assay [7] and 9.42% (inactive) in assay [8].

For the compound `Nc1ccc([As](=O)(O)O)cc1`, the outcome in [1], in assay [10], in assay [3] and in assay [6] was inactive. Further, the Potency result in [2] and in assay [5] was “inactive” each time. Further, the max response in assay [4] is -10%; in assay [7] it was -13.3%; in assay [8], -8.6% (inactive). Moreover, in [9], the activity change % (negative = inhibition) is 0.893% (inactive).

Consider `COP(=S)(OC)Oc1cc(Cl)c(Cl)cc1Cl`, for which the result in assay [1], in [10] and in [6] was inactive. In addition, the max response in [4] is -2.58%; in assay [7], 1.09%; in assay [8] it was -5.5% (inactive). For the same compound, in assay [5], the Potency result is “inactive”. Besides, the activity change % (negative = inhibition) in assay [9] is 19.2% (inactive).

On to `Oc1ccc(Cl)cc1`, for which the result in [1], in assay [10], in assay [3] and in assay [6] was inactive. Also, the Potency entry in [2] and in assay [5] was “inactive” each time. In addition, the max response in [4] is -11.6%; in [7], -7.58%; in [8] it was -3.06% (inactive). The activity change % (negative = inhibition) in assay [9] is -0.268% (inactive).

Regarding `C[C@]1(O)CC[C@H]2[C@@H]3CCC4=CC(=O)CC[C@]4(C)[C@@]3(F)[C@@H](O)C[C@@]21C`, the result in [1], in [10] and in assay [6] was inactive. Also, the values for the max response in assay [4], in [7] and in assay [8] were 3.94%, 17.9% and -6.75% (inactive), respectively. Also, the Potency result in assay [5] is “inactive”. Besides, the activity change % (negative = inhibition) in [9] is 5.6% (inactive).

In the case of `COC(=O)C(c1ccccc1)C1CCCCN1` (stereo not given), the outcome in assay [1], in assay [10], in [3] and in assay [6] was inactive. For the same compound, in assay [2], the Potency result was “inactive”. The max response in [7] is -4.37%; in [8], -5.94% (inactive). Further, in assay [9], the activity change % (negative = inhibition) was 13% (inactive).

With `CN1C[C@H](C(=O)N[C@]2(C)O[C@@]3(O)[C@@H]4CCCN4C(=O)[C@H](Cc4ccccc4)N3C2=O)C=C2c3cccc4[nH]cc(c34)C[C@H]21`, the compound was classed as inactive in [3] and in assay [6].
